Results published in ChEMBL document CHEMBL4513216, “Probing the Open Global Health Chemical Diversity Library for Multistage-Active Starting Points for Next-Generation Antimalarials” (ACS Infect Dis, 2020).
In all, about 69,000 compounds went through this assay and about 8,600 (12%) showed an effect of 50% or more. Only a selection was taken, and strong results are over-represented in it overall.

Tested on: Plasmodium berghei
Experiment: Screen against P. berghei liver stage (PbLuc), transformed with Luciferase, at 10uM
Type: functional, HepG2
Conditions: tested at 10 uM

Compared with `CC(c1cccc(S(N)(=O)=O)c1)N(C)CCCOc1ccccc1` (configuration not stated), `CCN(C)S(=O)(=O)N(CC)Cc1cccc(-c2ccncc2)c1` is higher in INHIBITION: 23.4% for the first, 58.3% for the second.

Compared with `CCN1CCC(CC(=O)NCCc2nc(O)cc(O)n2)CC1`, `Cc1nc(CCN2CCC(Oc3ccccc3F)CC2)cs1` is higher in INHIBITION: -16.3% for the first, 42.5% for the second.

Compared with `COc1c(CNC2CCCN(c3ncccn3)C2)c(C(C)C)nn1C` (configuration not stated), `COCCn1cnnc1C1CCCN(C(C)C)C1` (configuration not stated) is lower in INHIBITION: 42.9% for the first, -16.5% for the second.

First: Cc1ccc(CN2CCC3(CC2)C(=O)N(CC(C)C)CCN3C)s1
Second: Cc1nc2c(c(=O)n1C)CCN(Cc1cc3ccccc3[nH]1)CC2
The INHIBITION of the first is lower: -31.9% for the first, 60.4% for the second.

Compared with `CCC(C)Oc1ccc(CNCCNC(C)=O)cc1Cl` (configuration not stated), `CCC(C)Oc1ccc(CNCCNC(C)=O)cc1OC` (configuration not stated) is lower in INHIBITION: 60.2% for the first, 40.7% for the second.

Going from `CC(CNCc1ccc(Cl)c(Cl)c1)Oc1ccccn1` (configuration not stated) to `COc1ccc(CNCC(C)Oc2ccccn2)cc1Cl` (configuration not stated), the INHIBITION rises from -41.8% to 17%.

Compared with `COc1ccc(CNC(=O)NCCCNS(C)(=O)=O)cc1OC`, `CCC(C)Oc1ccc(CNCCNS(C)(=O)=O)cc1Cl` (configuration not stated) is higher in INHIBITION: 33.8% for the first, 60.2% for the second.

Going from `Cc1cccc(CN2CCCC(O)(CNCCc3c[nH]cn3)C2=O)c1` (configuration not stated) to `CCC(C)Oc1ccc(CNCCc2c[nH]cn2)cc1Cl` (configuration not stated), the INHIBITION rises from 48.1% to 66.8%.

Compared with `CC(=O)NCCNC(=O)NCc1ccc(Br)cc1Cl`, `CCC(CNC(=O)CNC(C)=O)Oc1cccc(F)c1` (configuration not stated) is higher in INHIBITION: 4.41% for the first, 51.7% for the second.

Going from `CCOCC1COCCC12CCN(C(=O)CCOC)CC2` (configuration not stated) to `CS(=O)(=O)N[C@@H]1CCO[C@]2(CCN(CC3CCOCC3)C2)C1`, the INHIBITION falls from 8.67% to -33.9%.

First: CC(=O)N1CCN(c2ccc(Cl)nn2)C(=O)C1
Second: COc1cccc(C(=O)N2CCc3c(nc(N)[nH]c3=O)C2)c1OC
The INHIBITION of the first is higher: 40.8% for the first, -6.91% for the second.

Compared with `NC(=O)C1CCN(C(=O)c2cccn2Cc2cccs2)CC1`, `c1cncc(COCc2nnc3n2CCN(Cc2cccs2)C3)c1` is higher in INHIBITION: -12.1% for the first, -8.94% for the second.

First: CC(C)N(Cc1ccc(Cl)c(Cl)c1)C(=O)Cn1cncn1
Second: CCCC(=O)N(Cc1ccncc1)C(C)CC (configuration not stated)
The INHIBITION of the first is lower: 9.55% for the first, 49% for the second.

Going from `Cc1cc(C)n(C2CCCN(C(=O)Cc3ccc(C#N)cc3)C2)n1` (configuration not stated) to `COc1ccc(CC(=O)N2CCC(Nc3ccc(C)nn3)CC2)cc1`, the INHIBITION falls from 29.7% to -16%.

Going from `C1CC(CN2C[C@@H]3C[C@@H](c4nnc(C5CC5)o4)O[C@@H]3C2)CCO1` to `c1c(CN2CCOCC2)nc2n1CCN(CC1CC1)C2`, the INHIBITION rises from 3.58% to 23.6%.

Going from `CCC(CNC(=O)c1ccc(C(N)=O)cc1)Oc1cccc(F)c1` (configuration not stated) to `CCC(=O)NCC(CC)Oc1cccc(F)c1` (configuration not stated), the INHIBITION falls from 33.2% to 23%.

Going from `CCC(CNC(=O)Cn1ccnc1)Oc1cccc(F)c1` (configuration not stated) to `CCC(CNC(=O)COC)Oc1cccc(F)c1` (configuration not stated), the INHIBITION falls from 42.4% to 26.7%.

Compared with `CCC(CNC(=O)Cc1cc(C)on1)Oc1cccc(F)c1` (configuration not stated), `COCCN(Cc1cccnc1)S(=O)(=O)c1ccc(F)cc1C` is lower in INHIBITION: 54.5% for the first, 26% for the second.

Going from `NCc1cccc(-c2cccnc2C(=O)NCCN2CCCC2)c1` to `CCN(Cc1cccc(-c2ccncc2)c1)S(N)(=O)=O`, the INHIBITION rises from -8.58% to 11.7%.

Going from `CC(C)(C)c1ncc(CNCC2CN(C3CC3)CCO2)s1` (configuration not stated) to `COc1ccc(-c2n[nH]cc2CNC2CCN(C3CC3)CC2)cc1`, the INHIBITION falls from 37.7% to -39.6%.

First: C=c1occc1=C1NC(c2cccc(CN3CCOCC3)c2)=NO1
Second: O=C1COC2(COCCN(Cc3cccnc3)C2)CN1c1ccoc1 (configuration not stated)
The INHIBITION of the first is lower: -2.69% for the first, 12.2% for the second.

Going from `CCOc1ccc(S(=O)(=O)N(CCOC)Cc2ccoc2)cc1F` to `COCCN(Cc1ccoc1)S(=O)(=O)c1ccc(F)c(C)c1`, the INHIBITION rises from -17.7% to 0.348%.

First: CCCN(Cc1ccccc1O)S(=O)(=O)N(C)CC
Second: CCCN(CCC)S(=O)(=O)N(C)Cc1ccncc1
The INHIBITION of the first is lower: -58% for the first, 53.4% for the second.

First: CCOc1ccc(S(=O)(=O)N(CCOC)Cc2ccncc2)cc1F
Second: COCCN(Cc1cccnc1)S(=O)(=O)c1cc(C)ccc1F
The INHIBITION of the first is lower: 58.8% for the first, 59.4% for the second.

Going from `COCCN(Cc1cccnc1)S(=O)(=O)c1cccc(F)c1F` to `CCN(Cc1cccc(-c2ccncc2)c1)S(C)(=O)=O`, the INHIBITION rises from 29.4% to 29.6%.

Compared with `CC(c1ccc(Br)cc1)N1CCCN(C(N)=O)CC1` (configuration not stated), `CC(C)n1cc(CN2CCCN(C(=O)C(C)n3cncn3)CC2)cn1` (configuration not stated) is higher in INHIBITION: 12.3% for the first, 26.4% for the second.

Compared with `Cn1cc(NC(=O)C2CC(c3ccccc3)C2)ccc1=O` (configuration not stated), `COCCN(Cc1ccncc1)C(=O)C1COc2ccccc2C1` (configuration not stated) is higher in INHIBITION: -5.1% for the first, 45.8% for the second.

Compared with `CCOC(=O)CSc1nnc(C(N)CC(C)C)o1` (configuration not stated), `CC(C)NC(=O)NCc1ccc(C(=O)NC(C)Cn2cccn2)cc1` (configuration not stated) is higher in INHIBITION: -28.4% for the first, 3.73% for the second.

Compared with `O=S(=O)(C1CC1)N1CCO[C@H]2[C@H](OCC3CC3)CC[C@@H]21`, `O=C(C1CC=CC1)N1C[C@@H](OCc2cccnc2)[C@H]2OCCC[C@H]21` is higher in INHIBITION: -2.35% for the first, 0.72% for the second.

Going from `O=C(NCc1cccnc1)Nc1cc(C(F)(F)F)c[nH]c1=O` to `NS(=O)(=O)NCc1cc(-c2ccc(C(F)(F)F)cc2)n[nH]1`, the INHIBITION rises from -5.77% to 57.5%.

Going from `Cc1nc(-c2ccc(C(=O)O)cc2)cc(C2CCCN(C(C)C)C2)n1` (configuration not stated) to `Cc1cncc(C2CCCN(C(=O)c3cnco3)C2)n1` (configuration not stated), the INHIBITION falls from 41.2% to 39.7%.

First: CC1c2ncc(Cn3cncn3)n2CCN1CC1CCOCC1 (configuration not stated)
Second: Cc1ccc(C(=O)N2CCc3ncc(Cn4cccn4)n3CC2)cn1
The INHIBITION of the first is lower: -8.28% for the first, 30.3% for the second.

Going from `Cc1ccc(-c2nnc(C(C)N3CCc4cncnc4C3)o2)cc1` (configuration not stated) to `Cc1cc(CN2CCc3cncnc3C2)on1`, the INHIBITION falls from 22.1% to -40.5%.

Going from `CCOc1ccccc1-c1cc(N)[nH]n1` to `CC(C)[C@H](NS(C)(=O)=O)C(=O)NCc1cc(-c2ccccc2)n[nH]1`, the INHIBITION rises from 16.2% to 33.7%.

First: Cc1ccc(F)c2c1CCCN2CC(=O)NC1CCS(=O)(=O)C1 (configuration not stated)
Second: Cc1ccc([C@H]2CN(CCO)C[C@@H]2NC(=O)CN2CCCCC2=O)o1
The INHIBITION of the first is higher: 45% for the first, 4.93% for the second.

Compared with `CCN(CC)S(=O)(=O)N(C)Cc1ccc2c(c1)OCCO2`, `CCN(CC)S(=O)(=O)N(C)Cc1ccncc1` is higher in INHIBITION: -85% for the first, 69.7% for the second.

Compared with `COCCN(CCOC)S(=O)(=O)N(C)Cc1ccncc1`, `CCN(Cc1ccncc1)S(C)(=O)=O` is lower in INHIBITION: 56% for the first, 14.3% for the second.

Going from `COCCCN(Cc1ccncc1)c1cc(C)ncn1` to `COc1ncccc1CNC(=O)c1cnc(C)cn1`, the INHIBITION falls from 10% to -7.7%.

First: CCc1ccc(S(=O)(=O)Nc2cnccc2C)s1
Second: COCc1cccc(S(=O)(=O)Nc2ncc(C)s2)c1
The INHIBITION of the first is higher: 29.85% for the first, 14.2% for the second.

Compared with `O=C(c1cccnc1)N1C[C@H]2CC[C@@H](C1)N(Cc1cccc(Cl)c1F)C2`, `O=C(C1CC1)N1Cc2[nH]nc(COCc3cccnc3)c2C1` is higher in INHIBITION: -48.4% for the first, 11.6% for the second.

Compared with `CN(C)C(=O)c1nc(-c2ccc(S(C)(=O)=O)cc2)c2cnccn12`, `CCOc1ccc(S(=O)(=O)Nc2cnc(OC)nc2OC)cc1` is higher in INHIBITION: 16.8% for the first, 81.1% for the second.

Going from `C[C@H](NS(C)(=O)=O)C(=O)NCc1cc(-c2ccco2)n[nH]1` to `COc1ncc(NC(=O)c2ccco2)c(OC)n1`, the INHIBITION rises from 2.6% to 36.6%.

Going from `CC(C)OCCSCCn1nc2ccccn2c1=O` to `CCN(C(=O)CCCOC)C(c1ccc(Cl)cc1)c1ccccn1` (configuration not stated), the INHIBITION rises from 1.41% to 31%.

Going from `CC(CC#N)n1ccc(C(F)(F)F)n1` (configuration not stated) to `N#Cc1ccccc1Cn1cncn1`, the INHIBITION rises from -6.3% to 25.3%.

Going from `Cc1nc(CCN2CCC(Oc3ccccc3F)CC2)c(C)s1` to `Cc1nc(C)c(CCN2CCC(Oc3ccccc3F)CC2)s1`, the INHIBITION rises from 82.4% to 86.4%.

Going from `Cc1n[nH]c(C)c1S(=O)(=O)N1CCC(Oc2ccccc2F)CC1` to `Cc1ccccc1OC1CCN(CC(=O)Nc2cnn(C)c2C)CC1`, the INHIBITION rises from 1.62% to 33.2%.

Going from `Cc1ccnc(C2CCN(CCCOc3ccccc3F)C2)n1` (configuration not stated) to `c1cncc(COCC2CN(Cc3ccco3)Cc3nccn3C2)c1` (configuration not stated), the INHIBITION falls from 13.5% to -6.39%.

First: O=C(c1cccnc1)N1Cc2[nH]nc(COCCO)c2C1
Second: OCCOCc1n[nH]c2c1CN(Cc1ccco1)C2
The INHIBITION of the first is higher: 40.8% for the first, 23.3% for the second.

Going from `c1cncc(COCc2n[nH]c3c2CN(Cc2ccco2)C3)c1` to `c1cncc(COCc2nnc3n2CCN(Cc2ccco2)C3)c1`, the INHIBITION falls from 61.9% to 53.4%.

Compared with `c1cncc(COCc2nnc3n2CCN(Cc2ccoc2)C3)c1`, `CCS(=O)(=O)N1Cc2[nH]nc(COCc3cccnc3)c2C1` is higher in INHIBITION: 35.1% for the first, 58.3% for the second.

First: CC(Sc1n[nH]c(-c2ccc3c(c2)CCC3)n1)C(N)=O (configuration not stated)
Second: Cc1cc(CN2CCc3nc(C)n(C)c(=O)c3CC2)[nH]n1
The INHIBITION of the first is lower: -56.1% for the first, 45.6% for the second.

Going from `CC(C)c1noc(CN2CCCC2c2noc(C(C)C)n2)n1` (configuration not stated) to `Cc1nc(Nc2nnc(C)s2)cc(C2CCCN2c2ccncn2)n1` (configuration not stated), the INHIBITION falls from 29.2% to 25.6%.

Going from `COc1ncc(NS(=O)(=O)c2ccc(OC)c(C)c2)c(OC)n1` to `COc1ncc(NS(=O)(=O)c2cccc(C)c2)c(OC)n1`, the INHIBITION falls from 69.6% to 34.6%.

Going from `COc1ncc(NS(=O)(=O)c2ccc(F)c(F)c2)c(OC)n1` to `COc1ccc(S(=O)(=O)Nc2cccnc2-n2cncn2)cc1C`, the INHIBITION falls from 11.6% to 1.56%.

Compared with `Cc1nc2c(c(=O)n1C)CCN(Cc1cc3cc[nH]c3cn1)CC2`, `O=C(C1CCCC1)N1CCCC2(CCN(c3cnccn3)CC2)C1` is lower in INHIBITION: 19.8% for the first, -9.74% for the second.

First: CCN(C(=O)CCOC)C(c1ccc(Cl)cc1)c1ccccn1 (configuration not stated)
Second: CCN(C(=O)COC)C(c1ccc(Cl)cc1)c1ccccn1 (configuration not stated)
The INHIBITION of the first is higher: 58.8% for the first, 44.9% for the second.
